About 2,000 (36%) of roughly 5,500 compounds were called active. Another 18% or so got no clear call; they are omitted. No stated cut-off is given here; in the data, active means normalized growth mostly below about 0.91 (no sharp cut-off); inconclusive means no clear call, values can overlap the other calls; inactive means mostly above about 0.92. Some of the results follow.
Test: chemical genetic growth profiling, strain panel (AID 1159580);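 further: tested at 20 µM; growth read once vehicle control cultures reached saturation at 30 °C; 1 = growth at the plate median or of vehicle wells; lower values mean less growth of the strain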
Conditions: growth OD
[1] = S. cerevisiae deletion strains, locus YAL013W, strain DEP1, hits give low values
[2] = S. cerevisiae deletion strains, locus YBR229C, strain ROT2, hits give low values
[3] = S. cerevisiae deletion strains, locus YCL061C, strain MRC1, hits give low values
[4] = S. cerevisiae deletion strains, locus YDL101C, strain DUN1, hits give low values
[5] = S. cerevisiae deletion strains, locus YDL134C, strain PPH21, hits give low values
[6] = S. cerevisiae deletion strains, locus YDR150W, strain NUM1, hits give low values
[7] = S. cerevisiae deletion strains, locus YEL061C, strain CIN8, hits give low values
[8] = S. cerevisiae deletion strains, locus YGR078C, strain PAC10, hits give low values
[9] = S. cerevisiae deletion strains, locus YGR229C, strain SMI1, hits give low values
[10] = S. cerevisiae deletion strains, locus YHR030C, strain SLT2, hits give low values
[11] = S. cerevisiae deletion strains, locus YHR087W, strain rtc3, hits give low values
[12] = S. cerevisiae deletion strains, locus YJR043C, strain POL32, hits give low values
[13] = S. cerevisiae deletion strains, locus YJR075W, strain HOC1, hits give low values
[14] = S. cerevisiae deletion strains, locus YLR039C, strain RIC1, hits give low values
[15] = S. cerevisiae deletion strains, locus YLR058C, strain SHM2 (second series), hits give low values
[16] = S. cerevisiae deletion strains, locus YLR085C, strain ARP6, hits give low values
[17] = S. cerevisiae deletion strains, locus YLR262C, strain YPT6, hits give low values
[18] = S. cerevisiae deletion strains, locus YML094W, strain GIM5, hits give low values
[19] = S. cerevisiae deletion strains, locus YMR219W, strain ESC1, hits give low values
[20] = S. cerevisiae deletion strains, locus YMR263W, strain SAP30, hits give low values
[21] = S. cerevisiae deletion strains, locus YNL153C, strain GIM3, hits give low values
[22] = S. cerevisiae deletion strains, locus YNL298W, strain CLA4 (second series), hits give low values
[23] = S. cerevisiae deletion strains, locus YNL322C, strain KRE1, hits give low values
[24] = S. cerevisiae deletion strains, locus YNR030W, strain Alg12, hits give low values
[25] = S. cerevisiae deletion strains, locus YPL055C, strain LGE1, hits give low values
[26] = S. cerevisiae deletion strains, locus YPL241C, strain CIN2, hits give low values
[27] = S. cerevisiae deletion strains, locus YPR135W, strain CTF4, hits give low values

Measured: normalized growth

CCc1nnc(N=CNO)s1
inactive: [1] 0.956 | [3] 0.913 | [4] 0.932 | [5] 0.989 | [6] 0.978 | [8] 0.973 | [9] 0.992 | [12] 0.97 | [14] 0.967 | [15] 1 | [16] 0.803 | [17] 0.947 | [20] 0.968 | [21] 0.965 | [23] 1.01 | [24] 0.944 | [25] 0.909 | [26] 0.99 | [27] 0.795
active: [2] 0.846 | [7] 0.843 | [10] 0.573 | [11] 0.79 | S. cerevisiae deletion strains, locus YJL187C, strain SWE1, hits give low values 0.817 | [13] 0.809 | [18] 0.855 | [19] 0.879 | [22] 0.823 | S. cerevisiae deletion strains, locus YOL006C, strain TOP1, hits give low values 0.465

CCOC(=O)c1ccc2nc(N=CNO)sc2c1
inactive: S. cerevisiae deletion strains, locus YAR019C, strain CDC15, hits give low values 0.948 | S. cerevisiae deletion strains, locus YBL105C, strain PKC1, hits give low values 0.94 | S. cerevisiae deletion strains, locus YBR135W, strain CKS1, hits give low values 0.947 | S. cerevisiae deletion strains, locus YBR136W, strain MEC1, hits give low values 0.951 | S. cerevisiae deletion strains, locus YBR160W, strain CDC28, hits give low values 0.954 | S. cerevisiae deletion strains, locus YDL017W, strain CDC7, hits give low values 0.953 | S. cerevisiae deletion strains, locus YDL028C, strain MPS1, hits give low values 0.956 | [4] 0.973 | S. cerevisiae deletion strains, locus YDL108W, strain KIN28, hits give low values 0.946 | S. cerevisiae deletion strains, locus YDL132W, strain cdc53, hits give low values 0.946 | S. cerevisiae deletion strains, locus YDL214C, strain PRR2, hits give low values 0.905 | S. cerevisiae deletion strains, locus YDR052C, strain DBF4, hits give low values 0.961 | S. cerevisiae deletion strains, locus YDR054C, strain cdc34, hits give low values 0.938 | S. cerevisiae deletion strains, locus YDR226W, strain ADK1, hits give low values 0.958 | S. cerevisiae deletion strains, locus YDR477W, strain SNF1, hits give low values 0.913 | S. cerevisiae deletion strains, locus YER123W, strain YCK3, hits give low values 0.864 | S. cerevisiae deletion strains, locus YER133W, strain GLC7, hits give low values 0.888 | S. cerevisiae deletion strains, locus YFL009W, strain cdc4, hits give low values 0.938 | S. cerevisiae deletion strains, locus YFL029C, strain CAK1, hits give low values 0.951 | S. cerevisiae deletion strains, locus YFR003C, strain YPI1, hits give low values 0.951 | S. cerevisiae deletion strains, locus YFR019W, strain FAB1, hits give low values 0.909 | S. cerevisiae deletion strains, locus YFR028C, strain CDC14, hits give low values 0.967 | S. cerevisiae deletion strains, locus YGR040W, strain KSS1, hits give low values 0.919 | S. cerevisiae deletion strains, locus YGR052W, strain FMP48, hits give low values 0.983 | S. cerevisiae deletion strains, locus YGR092W, strain DBF2, hits give low values 0.771 | [10] 0.961 | S. cerevisiae deletion strains, locus YHR079C, strain IRE1, hits give low values 0.964 | S. cerevisiae deletion strains, locus YHR082C, strain KSP1, hits give low values 0.986 | S. cerevisiae deletion strains, locus YHR205W, strain SCH9, hits give low values 0.886 | S. cerevisiae deletion strains, locus YIL147C, strain SLN1, hits give low values 0.945 | S. cerevisiae deletion strains, locus YJL095W, strain BCK1, hits give low values 0.977 | S. cerevisiae deletion strains, locus YJL128C, strain PBS2, hits give low values 0.94 | S. cerevisiae deletion strains, locus YJL157C, strain FAR1, hits give low values 0.881 | S. cerevisiae deletion strains, locus YJR016C, strain ILV3, hits give low values 0.948 | S. cerevisiae deletion strains, locus YJR066W, strain TOR1 (second series), hits give low values 0.717 | S. cerevisiae deletion strains, locus YJR066W, strain TOR1, hits give low values 0.995 | S. cerevisiae deletion strains, locus YKL048C, strain ELM1, hits give low values 0.955 | S. cerevisiae deletion strains, locus YKL067W, strain YNK1, hits give low values 0.915 | S. cerevisiae deletion strains, locus YKL101W, strain HSL1, hits give low values 0.907 | S. cerevisiae deletion strains, locus YKL193C, strain SDS22, hits give low values 0.955 | S. cerevisiae deletion strains, locus YKL203C, strain TOR2, hits give low values 0.958 | S. cerevisiae deletion strains, locus YLR113W, strain HOG1, hits give low values 0.988 | S. cerevisiae deletion strains, locus YLR133W, strain CKI1, hits give low values 0.922 | S. cerevisiae deletion strains, locus YLR403W, strain SFP1, hits give low values 0.879 | S. cerevisiae deletion strains, locus YML070W, strain DAK1, hits give low values 0.892 | S. cerevisiae deletion strains, locus YMR001C, strain CDC5, hits give low values 0.951 | S. cerevisiae deletion strains, locus YMR205C, strain PFK2 (second series), hits give low values 0.931 | S. cerevisiae deletion strains, locus YMR277W, strain FCP1, hits give low values 0.963 | S. cerevisiae deletion strains, locus YNL006W, strain LST8, hits give low values 0.945 | S. cerevisiae deletion strains, locus YNL020C, strain ARK1, hits give low values 0.911 | S. cerevisiae deletion strains, locus YNL161W, strain CBK1, hits give low values 0.951 | S. cerevisiae deletion strains, locus YNL183C, strain NPR1, hits give low values 1 | S. cerevisiae deletion strains, locus YNL207W, strain RIO2, hits give low values 0.949 | S. cerevisiae deletion strains, locus YNL222W, strain SSU72, hits give low values 0.952 | S. cerevisiae deletion strains, locus YNL307C, strain MCK1 (second series), hits give low values 0.926 | S. cerevisiae deletion strains, locus YOL078W, strain AVO1, hits give low values 0.958 | S. cerevisiae deletion strains, locus YOL136C, strain PFK27, hits give low values 0.892 | S. cerevisiae deletion strains, locus YOR061W, strain CKA2, hits give low values 0.894 | S. cerevisiae deletion strains, locus YOR119C, strain RIO1, hits give low values 0.908 | S. cerevisiae deletion strains, locus YOR231W, strain MKK1, hits give low values 0.938 | S. cerevisiae deletion strains, locus YOR329C, strain SCD5, hits give low values 0.947 | S. cerevisiae deletion strains, locus YPL031C, strain PHO85, hits give low values 0.867 | S. cerevisiae deletion strains, locus YPL153C, strain RAD53, hits give low values 0.88 | S. cerevisiae deletion strains, locus YPL204W, strain HRR25, hits give low values 0.889 | S. cerevisiae deletion strains, locus YPL209C, strain IPL1, hits give low values 0.947 | S. cerevisiae deletion strains, locus YPL256C, strain CLN2, hits give low values 1.02 | S. cerevisiae deletion strains, locus YPR025C, strain CCL1, hits give low values 0.95 | S. cerevisiae deletion strains, locus YPR106W, strain ISR1, hits give low values 0.968 | S. cerevisiae deletion strains, locus YPR111W, strain DBF20, hits give low values 0.963 | S. cerevisiae deletion strains, strain NNK1, hits give low values 0.96 | S. cerevisiae deletion strains, strain TSCII, hits give low values 0.952

CCOC(=O)Cc1csc(N=CNO)n1
inactive: [1] 1.01 | [2] 1.02 | [3] 1.01 | [4] 1 | [5] 1.02 | [6] 0.892 | [7] 1.01 | [8] 1.02 | [9] 0.997 | [10] 0.999 | [11] 1.04 | [12] 0.989 | [13] 1.05 | [14] 0.992 | [15] 1.02 | [16] 1.03 | [17] 0.951 | [18] 1.02 | [19] 1.02 | [20] 0.999 | S. cerevisiae deletion strains, locus YMR307W, strain GAS1, hits give low values 1.03 | S. cerevisiae deletion strains, locus YNL128W, strain TEP1, hits give low values 0.999 | [21] 1.01 | [22] 1.05 | [23] 1.01 | [24] 1.03 | [25] 1.02 | [26] 1.02 | [27] 1.04 | S. cerevisiae strains, strain wild type, hits give low values 1.03

Reference: PubChem BioAssay AID1159580 (chemical genetic matrix, 2015)
